Data: ChEMBL document CHEMBL3433997, “St. Jude Leishmania screening dataset” (2016)

How the values were obtained:
Format in all cases: functional
[1] = biological target: Solute carrier family 2, facilitated glucose transporter member 1 (Homo sapiens) (UniProt P11166); experiment: ST_JUDE_LEISH: Cytotoxicity at 2uM final concentration against transgenic Leishmania Mexicana promastigotes LmGLUT1 that are glucose transport deficient and complemented with the human glucose transporter GLUT1. Activity is measured by DNA content using SYBR green in vitro
[2] = biological target: Hexose transporter 1 (Plasmodium falciparum) (UniProt O97467); experiment: ST_JUDE_LEISH: Cytotoxicity at 2uM final concentration against transgenic Leishmania Mexicana promastigotes LmPfHT that are glucose transport deficient and complemented with the Plasmodium falciparum hexose transporter. Activity is measured by DNA content using SYBR green in vitro
[3] = biological target: Glucose transporter (Leishmania mexicana) (UniProt O61059); experiment: ST_JUDE_LEISH: Cytotoxicity at 2uM final concentration against transgenic Leishmania Mexicana promastigotes LmGT2 that are glucose transport deficient and complemented with the L. Mexicana glucose transporter 2. Activity is measured by DNA content using SYBR green in vitro

Chain of Solute carrier family 2, facilitated glucose transporter member 1 (Homo sapiens) (P11166 whole entry): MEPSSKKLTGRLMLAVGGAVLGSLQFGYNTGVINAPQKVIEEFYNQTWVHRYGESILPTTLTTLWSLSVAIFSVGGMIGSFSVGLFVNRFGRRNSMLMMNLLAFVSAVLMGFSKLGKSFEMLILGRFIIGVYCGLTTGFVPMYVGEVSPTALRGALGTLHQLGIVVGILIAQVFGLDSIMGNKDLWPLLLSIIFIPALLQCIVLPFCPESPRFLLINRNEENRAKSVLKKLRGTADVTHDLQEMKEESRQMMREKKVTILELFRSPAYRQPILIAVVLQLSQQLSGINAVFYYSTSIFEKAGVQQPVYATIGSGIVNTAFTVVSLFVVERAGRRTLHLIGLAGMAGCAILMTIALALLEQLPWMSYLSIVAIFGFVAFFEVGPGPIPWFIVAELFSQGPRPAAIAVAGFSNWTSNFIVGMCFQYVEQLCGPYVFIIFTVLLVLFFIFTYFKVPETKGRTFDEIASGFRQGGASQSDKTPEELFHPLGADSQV

| SMILES | inhibition [1] [%] | inhibition [2] [%] | inhibition [3] [%] |
| --- | --- | --- | --- |
| CC(C)(C)c1nn(-c2ccc(Cl)cc2)c2[nH]c(=O)c(CNC3CCCC3)cc12 | 7.6 | 6.85 | 8.31 |
| Oc1c(C=Nn2cnnc2)sc2ccccc12 | -0.72 | 5.61 | 11.2 |
| COc1ccc(C(=O)CCC(=O)N(CCSC(C)(C)C)Cc2ccc(-c3ccc(CNCCc4ccc(S(C)(=O)=O)cc4)cn3)cc2)cc1F | 10.4 | 9.03 | 7.07 |
| O=c1cc(NCCCNC2CCCc3c2cc(Cl)c(Cl)c3Cl)[nH]c2ccccc12 (stereo unspecified) | -3.43 | 1.1 | 0.08 |
| Cc1cc(C)c(-c2n[nH]c3c2C(c2cccc(Cl)c2)N(Cc2ccco2)C3=O)c(O)c1 (stereo unspecified) | 1.7 | 5.35 | 1.37 |
| CN(C)CCCOc1ccc(CN2CC[C@H](NC(=O)c3ccc(Cl)c(Cl)c3)C2)cc1Cl | 13.3 | 10.7 | 8.69 |
| CCn1ccc2c(N3CCCCS3(=O)=O)cc(C(=O)N[C@@H](Cc3ccccc3)[C@H](O)CNC(C)(C)CCCC(C)C)cc21 | 2.17 | 1.95 | 5.14 |
| O=[N+]([O-])c1ccc(N/C(=N\c2ccccc2Br)NC2CCCc3ccccc32)c(O)c1 (stereo unspecified) | 0.73 | -1.02 | -1.9 |
| Cc1cccc2nc(-c3cccc(-c4ccc(NC(=O)c5ccoc5)cc4)c3)[nH]c12 | -0.27 | 2.14 | -1.09 |
| Cc1[nH]c(C)c(-c2cccc(-c3ccc(OC(F)(F)F)cc3)c2)c(=O)c1Br | 1.89 | 4.46 | -1.64 |
| CCOC(=O)C(=O)N1c2ccc(OCC)cc2-c2c(ssc2=S)C1(C)C | -0.01 | 0.3 | 6.04 |
| FC(F)(F)c1ccc(N2CCCN(Cc3cccc(-c4ccccc4CNCc4ccc5c(c4)OCO5)c3)CC2)nc1 | 2.61 | -2.51 | -0.04 |
| CC(C)NCc1cccc(-c2ccc(NS(=O)(=O)c3cccc4cccnc34)cc2)c1 | 13.8 | 8.78 | -2.82 |
| CCCCOc1cc(C)nc2ccc(NC(=O)COCC(=O)Nc3ccc4nc(C)cc(OCCCC)c4c3)cc12 | 14.9 | 13.7 | 11.2 |
| COc1cc(Nc2nccc(N3CCC(NS(=O)(=O)c4ccc(NC(C)=O)cc4)CC3)n2)cc(OC)c1OC | -1.13 | -0.44 | -0.12 |
| O=C(/C=C/c1ccc(Cl)c(Cl)c1)N1CCC(CN2CCC(Cc3cc4ccccc4[nH]3)CC2)CC1 | 0.17 | 2.49 | 0.81 |
| CC(=O)N1c2ccccc2C(C)=CC1(C)C | -0.17 | -0.45 | -1.02 |
| O=C(CCCCCNC(=O)c1ccc(O)c(-c2ccc(Cl)c(Cl)c2)c1)NCCc1ccc(Cl)c(Cl)c1 | -0.22 | 0.09 | 0.33 |
| CN(Cc1ccc(C#N)cc1)C1CCN(c2cc(NC(=O)c3cccc(F)c3)ccn2)CC1 | -1.86 | -1.81 | 0.96 |

| SMILES | inhibition [1] [%] | inhibition [2] [%] | inhibition [3] [%] |
| --- | --- | --- | --- |
| COc1ccc(CNC(=N)Nc2nc(-c3ccc(OCCCn4ccnc4)cc3)cs2)cc1 | 10.6 | 7.44 | 2.73 |
| CN1CCN(c2ccc(Nc3ncc(Cl)c(Nc4cccnc4C(N)=O)n3)cc2)CC1 | 84.2 | 87.3 | 66.8 |
| CCc1cn2c3c(cc(C(=O)N[C@@H](Cc4ccccc4)[C@H](O)CNC(C)(C)CCCC(C)C)cc13)N(C)S(=O)(=O)C2 | 2.45 | 2.22 | 0.85 |
| CCCOc1cc(O)c(-c2[nH]nc(C)c2Oc2ccccc2)cc1CC | 1.25 | -0.1 | -1 |
| Cc1ccc(-n2c(=O)c3c(n4c(SC(C)C)nnc24)-c2ccccc2CC32CCCCC2)cc1 | 7.08 | 6.98 | 5.47 |
| CCCc1ccc(NC(=O)c2ccc(CN3CCCN(Cc4ccc(OC)cc4)CC3)cc2)cc1 | -1.19 | -0.55 | -0.74 |
| CNc1cc(-c2ccc3ccnc(N)c3c2)nc(N)n1 | -1.76 | 0.35 | -3.58 |
| CCOc1ccc(-c2nonc2NC(=O)c2ccccc2Cl)cc1OCC | 5.4 | 7.22 | 2.27 |
| COc1cc(Cc2cnc(N)nc2N)cc(OCCNC(=O)OCc2ccccc2)c1OC | -1.11 | -1.55 | -1.22 |
| CC(C)(C)c1nn(-c2ccccc2)c2[nH]c(=O)c(CNCc3ccccc3)cc12 | 2.76 | 2.02 | 3.75 |
| CC(Oc1c(C2CCN(CCCCNC(=O)c3ccc(-c4ccc(C#N)cc4)cc3)CC2)ccc2c1CCCC2)C(N)=O (stereo unspecified) | -0.84 | 1.22 | 0.3 |
| CNCCNCc1cccc(-c2cccc(-c3nc4cc(F)ccc4[nH]3)c2)c1 | 10.2 | 7.92 | 7.49 |
| CCOC(=O)c1cnc2c(OC)cc(OC)c(Cl)c2c1Nc1cccc(C)c1C | 0.67 | -0.69 | -6.14 |
| CC(=O)Nc1nc(C(=O)Nc2cccc(-c3ccc(-c4nc5cccc(C)c5[nH]4)s3)c2)cs1 | 6.86 | 11.9 | 8.32 |
| COc1ccc(Nc2nccc(-c3ccc4ccnc(NCCCCN)c4c3)n2)cc1 | -0.78 | -1.84 | -4.14 |
| COc1cccc(CNCC(C)(C)c2nc(-c3ccc(Cl)c(O)c3)c(-c3ccncc3)[nH]2)c1 | -1.42 | -3.17 | 2.87 |
| Cc1ccc(O)cc1Nc1ccnc2ccc(-c3cccc(CN(C)C)c3)cc12 | 0.24 | -2.77 | 0.73 |
| COc1ccc(N2CCN(CCCCNC(=O)c3ccc(NC(=O)c4ccc(Cl)c(Cl)c4)cc3)CC2)c(OC)c1 | 2.23 | 1.72 | 1.65 |
| CC(=O)Nc1nc(C(=O)Nc2cccc(-c3ccc(-c4nc5ccccc5[nH]4)cc3)c2)cs1 | 13 | 11.8 | 10.3 |

| SMILES | inhibition [1] [%] | inhibition [2] [%] | inhibition [3] [%] |
| --- | --- | --- | --- |
| Cc1ccc2[nH]c(-c3ccccc3N)cc2c1 | 3.92 | 4.5 | 4.49 |
| c1cc(COc2ccc(C3=NCCN3)cc2)nc(COc2ccc(C3=NCCN3)cc2)c1 | 4.95 | 5.66 | -0.59 |
| O=C(/C=C/c1cccc2c1OCO2)Nc1ccnc2ccncc12 | 1.56 | 1.4 | 1.89 |
| N=C1SC(=Cc2cn[nH]c2-c2ccc(F)cc2)C(=O)N1c1nccs1 | 0.88 | 2.1 | 1.17 |
| C=C(C)Cn1cc(C2CCN(CCN3CCC(CNC(=O)c4ccc(-c5ccc(C#N)cc5)cc4)CC3)CC2)c2ccccc21 | 7.94 | 4.28 | 5.17 |
| Cc1ccc(NC(=O)c2ccc(Cl)cc2)cc1-c1ccc(C(=O)Nc2ccncc2)cc1 | -1.61 | 1.31 | 0.29 |
| COc1ccc2[nH]ccc(=NN=Cc3cccc(F)c3)c2c1 | 1.01 | 2.87 | 0.07 |
| COc1cccc([C@@H](CC(=O)Nc2cc(C(F)(F)F)ccc2OC)Nc2ccc(C#N)c3ccccc23)c1 | 7.27 | 5.34 | 4.83 |
| CC[C@H](NC(=O)c1c(CC2CCN(CC(C)=O)CC2)c(-c2ccccc2)nc2ccccc12)c1ccccc1 | 2.8 | 3.28 | 0.03 |
| OCCOCn1cnc2cnc(N[C@H]3OC[C@H](O)[C@@H](O)[C@@H]3O)nc21 | 0.99 | 2.06 | 1.69 |
| CCOc1cc(C)ccc1C1CCN(CCCCNC(=O)c2cnc(-c3ccc(C(F)(F)F)cc3)[nH]2)CC1 | -1.9 | 2.12 | -0.53 |
| CCNc1cc(C(=O)N[C@@H](Cc2ccccc2)[C@H](O)CNC2(C(C)C)CCC2)cc(N2CCCCS2(=O)=O)c1 | -0.22 | 0.75 | -2.45 |
| CCc1cn2c3c(cc(C(=O)N[C@@H](Cc4cccc(F)c4)[C@H](O)CNC4CC4)cc13)N(C)S(=O)(=O)CC2 | 2.18 | 3.5 | 4.48 |
| O=C(Nc1ccc(-c2ccc(-c3nc4ccccc4[nH]3)cc2)cc1)Nc1ccc(Cl)c(Cl)c1 | 3.78 | 2.21 | -4.96 |
| O=[N+]([O-])c1cc(/C=N/Nc2nc3nonc3nc2Nc2ccc(F)cc2)c(Cl)cc1Cl | -0.53 | -0.25 | -0.83 |
| N#Cc1ccc(C2CCN(CC[C@H](N)Cc3ccc(Cl)s3)CC2)cc1 | 22.8 | 10.7 | 15.8 |
| CCOC(=O)c1ccc(-n2c(C)cc(C=C3SC(=Nc4ccccc4)N(C4CCCC4)C3=O)c2C)cc1 | 3.76 | 3.52 | 4.67 |
| O=C1COc2ccccc2N1C/C=C(\CN1CCC(c2ccccc2)CC1)c1cc(Cl)cc(Cl)c1 | 1.77 | 1.99 | 1.69 |
| c1ccc2cc3c(Nc4ccc(N5CCCCC5)cc4)ccnc3cc2c1 | 2.76 | 4.37 | 2.3 |
